Screening data from PubChem.
In the library only some 7.9% were active in any assay of this set; here they are far more common.
HCV inh: blocks hepatitis C virus | Huh7.5.1 HCVcc-Cre infection, luciferase reporter, 44 h | Potency, µM (top dose mostly 41.8 µM), without a hit: top-dose activity change, negative = inhibition, usual class: inhibitors | 340,000 compounds, 3.4% hits | AID 651820; active = well fitted inhibition curve with a large enough effect; inconclusive = small, poorly fitted or top-dose-only effect, or another doubt; inactive = no such curve, though single readings can be large or run the other way; note: potency is the fitted concentration of half-maximal effect
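Luciferase read-out (15 sec integration) after a 15 min room-temperature substrate step quantifies HCVcc-Cre infection. Cells, 1,000 per well, had compound added 4 h post-plating, then virus at ~0.5 moi, and were cultured 44 h.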
Marburg entry inh: Marburg virus entry inhibition; Marburg virus pseudotyped entry inhibition, cell reporter; Potency, µM (highest dose often 37.8 µM), for inactives: at the highest dose activity change, negative = inhibition, usual class: inhibitors; 300,000 compounds, 1.8% hits; AID 540276; calls by dose curve; tested in HEK293 cells; note: potency is the fitted concentration of half-maximal effect
FMDV antiviral: antivirals against foot and mouth disease virus. FMDV antiviral cell-based qHTS. Potency, µM (highest dose often 57.9 µM), for inactives: at the highest dose activity change, negative = inhibition, usual class: inhibitors. 410,000 compounds, 1.2% hits. AID 1159524; calls by dose curve; tested in HEK293T cells; note: read-out not given here; potency is the fitted concentration of half-maximal effect; nearly all actives have a fitted effect of over 45% in size
LASV entry inh: inhibitors of Lassa virus binding or cell entry; Lassa virus pseudotype entry inhibition, cell reporter; Potency, µM (top dose mostly 37.9 µM), for inactives: at the highest dose activity change, negative = inhibition, actives largely listed as inhibitors; 300,000 compounds, 1.2% hits; calls by dose curve; tested in HEK293 cells; note: potency is the fitted concentration of half-maximal effect; nearly all actives have a fitted effect of over 50% in size
HCMV inh: human cytomegalovirus inhibition; AID 1259415; 410,000 compounds, 4.5% hits; HFF cells, HCMV-luciferase reporter, 72 h; hits give low values; activity change, negative = inhibition, % at 57.5 µM; in the data active = activity change below about -60%; inconclusive = no clear call, values can overlap the other calls; inactive = above about -39%
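Inhibition of viral replication was scored as loss of reporter luminescence in HFFs infected with HCMV-luciferase (MOI 1 PFU/cell) for 72 h; compounds tested at 2 doses, normalized to buffer and Salinomycin controls.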
Numbers without * were called inactive; ? = inconclusive; · = no result given; ! = not confirmed by another sample; [ ] = remark or other dose. % is set by controls: 0 for no effect and ±100 for the full control effect.

SMILES | HCV inh | Marburg entry inh | FMDV antiviral | LASV entry inh | HCMV inh
Cc1cc(C(F)(F)F)nn1CC(=O)NC[C@H]1CCCO1 | · | 3% | · | · | ·
CCc1ccccc1N1C(=O)CN(Cc2cc(OC)c(OC)c(OC)c2)C1=S | 32µM* | ? | -29% | ? | -15
CC/C(=N/N=C(/CC)c1ccc(O)cc1)c1ccc(O)cc1 | ? | · | 20% | · | -99*
COc1ccc(NC(=O)c2ccc(Cl)c(S(=O)(=O)N3CC(C)OC(C)C3)c2)cn1 (stereo not drawn) | 3.2µM* | · | ? | · | -90*
CCC(Oc1nc2ccccc2nc1-c1ccccc1NC(C)=O)C(=O)c1ccccc1 (stereo not drawn) | -28% | -8% | -15% | 18µM* | 0
O=c1oc2ccccc2c2c1[C@H]1O[C@](c3ccsc3)(Cc3c1ccc1ccccc31)O2 | · | 5%[14.2 µM] | · | · | ·
O=C(COC(=O)c1c2c(nc3ccccc13)CCCCC2)c1ccc(Cl)s1 | 10µM* | 7% | 8% | 10% | 9
FC(F)(F)c1ccccc1-c1ccc2ncnc(NCCN3CCOCC3)c2c1 | · | · | -12% | · | ·
CCn1nc(C)c2c(-c3ccccc3)cc(=O)n(C(C)C(=O)NCc3ccccc3OC)c21 (stereo not drawn) | · | · | ? | ? | -16
COc1cccc(CNC(=O)c2cc(-c3cccc(OC)c3)n[nH]2)c1 | · | · | 41% | -1%[46.1 µM] | 29
O=C(Nc1ccc(-c2nc3cc(Cl)ccc3o2)cc1)c1cc2ccccc2o1 | · | · | -8% | 14%[46.1 µM] | 14
Cc1ccc(SCCC(=O)NCCSCc2ccco2)cc1 | 9% | -25%[46.1 µM] | -5% | 14%[46.1 µM] | -100*
O=C(NCCCN1CCCC1)c1ccc(CSCc2cccc(Cl)c2)o1 | 10µM* | ? | -13% | -4% | 8
Cc1ccc(-n2c(SCC(=O)c3c(N)n(C)c(=O)n(C)c3=O)nc3sc4c(c3c2=O)CCCC4)c(C)c1 | ? | ? | 12% | -7% | -68*
Cc1nn(CCCC(=O)Nc2cccc(C(F)(F)F)c2)c(=O)c2nn(-c3ccccc3)c(C)c12 | · | · | -24% | 22%[46.1 µM] | -21
O=C(COC(=O)c1cc(NS(=O)(=O)c2cccs2)ccc1O)Nc1ccccc1 | -16% | · | 3% | · | 2
O=C(NCCCN1CCN(c2ccccc2F)CC1)C1CCN(S(=O)(=O)c2cccs2)CC1 | -21% | -10% | ? | -16% | -68*
Cc1cc(C)n(-c2ccc(C(=O)Nc3ccc(S(=O)(=O)NCc4ccco4)cc3)cc2)n1 | 3.5µM* | 13µM*! | ? | ? | -96*
N=c1n(CC(=O)c2ccc([N+](=O)[O-])cc2)c2ccccc2n1Cc1ccccc1Cl | -2% | ? | 28µM* | -11% | ?
Cc1oc2c(cc(NS(=O)(=O)c3ccc4c5c(cccc35)C(=O)N4)c3ccccc32)c1C(=O)OC(C)C | ? | -21% | 3% | ? | -5
COC(=O)C1CCN(Cc2ccc3c(c2)CN(C(=O)c2cc(C)oc2C)CCO3)CC1 | · | · | -7% | · | ·
CCc1ccc(-c2nc(CN3CCCC(C(=O)NCc4ccccc4Cl)C3)c(C)o2)cc1 (stereo not drawn) | · | 5%[46.1 µM] | ? | ? | 0
Cc1cc(C(=O)COC(=O)c2ccc3c(c2)NC(=O)CS3)c(C)n1CC1CCCO1 (stereo not drawn) | ? | ? | 28µM* | 8% | -9
COc1ccccc1N1CCN(Cc2ccc(Br)s2)CC1 | -12% | ? | ? | ? | -81*
O=C(Nc1ccc(Oc2ccccc2)cc1)C1CC1 | ? | ? | 13% | -17% | ?
SMILES | HCV inh | Marburg entry inh | FMDV antiviral | LASV entry inh | HCMV inh
CCc1ccccc1NC(=O)NCc1cccnc1 | 5% | · | -12% | · | 16
C[C@]1(C(=O)CSc2nc3ccccc3[nH]2)CCC(=O)O1 | · | -1% | · | · | ·
CN1CCN(CC(=O)Nc2cccc(S(=O)(=O)N(C)c3ccccc3)c2)CC1 | 21% | 25% | -11% | 2% | -9
Cc1nnsc1C(=O)NCC1Cc2cccc(-c3ncccn3)c2O1 (stereo not drawn) | · | · | -15% | · | ·
C(=N\Nc1ccccn1)/c1c[nH]c2ccccc12 | -24% | ? | 12% | -9%[46.1 µM] | -68*
CCn1cc(C(=O)O)c(=O)c2c1CC(N1CCNCC1)=C(F)C2 | · | -7% | · | · | ·
CN(C)CCCN(C(=O)CCSc1ccccc1)c1nc2cc3c(cc2s1)OCO3 | ? | ? | -19% | ? | -25
Nc1c(N(Cc2ccccc2)C(=O)COc2cccc(Cl)c2)c(=O)[nH]c(=O)n1Cc1ccccc1 | ? | -23% | ? | -20% | -78*
CC(C)c1ccc(NC(=O)N2CCc3ccccc3C2)cc1 | -25% | ? | 39% | ? | 48
Cc1ccc2nc(NC(=O)C3CCN(S(=O)(=O)c4cc([N+](=O)[O-])ccc4Cl)CC3)sc2c1 | 6.3µM* | 8.2µM* | ? | ? | -10
COc1ccc(S(=O)(=O)N(Cc2cccnc2)Cc2cc3ccccc3[nH]c2=O)cc1 | 11% | · | 20% | · | ?
Cc1ccc(NC(=O)Cn2c3ccc(F)cc3c3nc4n(c(=O)c32)CCS4)cc1F | -28% | ? | -16% | ? | -72*
CO/N=C/c1ccc(N2CCN(C(=O)c3ccc(Cl)cc3Cl)CC2)c([N+](=O)[O-])c1 | 8.9µM* | ? | 13µM* | ? | -98*
Cc1cccc2nc(-c3cccnc3)c(NCCC(C)C)n12 | 2% | 15% | -26% | -5% | -30
Cc1nn(-c2ccc(F)cc2)c(Cl)c1/C=C/C(=O)OCC(=O)Nc1ccc(F)cc1F | 12% | 3% | 0% | -3% | 7
Cc1ccc(S(=O)(=O)N2C[C@H]3n4c(=O)ccc(=O)n4C[C@H](OC(=O)NCc4ccco4)[C@@]3(O)C2)cc1 | · | · | ? | · | -14
C(=C\c1ccco1)/c1ccc2ccccc2n1 | 3% | 2.8µM* | -69% | ? | 191
O=C(CSc1ccccn1)N1CCN(c2cccc(Cl)c2)CC1 | -14% | -5% | 0% | 7% | -73*
Cc1cc(O)cc(O)c1/C=N/NC(=O)c1ccc2c(c1)OCCO2 | · | · | -16% | · | -100*
Cc1cc(C(=O)Nc2ccc(Nc3ccccc3)cc2)ccc1[N+](=O)[O-] | 11µM* | 0% | -23% | 2% | -21
CC(C)c1ccc(CN(Cc2ccco2)c2cnc(S(C)(=O)=O)nc2C(=O)Nc2ccc(F)cc2)cc1 | · | ? | -22% | ? | 2
O=C(O)COc1ccccc1C(Nc1ccccn1)c1cc(Cl)c2cccnc2c1O (stereo not drawn) | -1% | 14% | -18% | -4% | -26
Cc1cccc(OCc2cc(=O)n3c(-c4ccccc4)csc3n2)c1C | · | ? | -2% | -2%[46.1 µM] | -103*
CCCCCC1=C(C(=O)OC)C(C(=O)OCC)N(S(=O)(=O)C(F)(F)F)c2ccccc21 (stereo not drawn) | 11µM* | · | ? | · | -16
